# Source: PubChem BioAssay
# In the library only some 2.8% were active in any assay of this set; here they are far more common.
# sPLA2-III inh: human group III sPLA2 inhibitors, primary screen, biochemical, QFRET, BODIPY PC-A2 liposome substrate. QFRET BODIPY PC-A2 liposome hydrolysis, fluorescence. inhibition, % at 12.2 µM. Group 3 secretory phospholipase A2 (Homo sapiens), Q9NZ20. actives 0.56% (n = 370,000);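 active means inhibition above mean plus 3 SD of compounds lying within the high and low control bounds, cut at about 19% in these data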
# Target sequence (Q9NZ20 whole entry, looked up): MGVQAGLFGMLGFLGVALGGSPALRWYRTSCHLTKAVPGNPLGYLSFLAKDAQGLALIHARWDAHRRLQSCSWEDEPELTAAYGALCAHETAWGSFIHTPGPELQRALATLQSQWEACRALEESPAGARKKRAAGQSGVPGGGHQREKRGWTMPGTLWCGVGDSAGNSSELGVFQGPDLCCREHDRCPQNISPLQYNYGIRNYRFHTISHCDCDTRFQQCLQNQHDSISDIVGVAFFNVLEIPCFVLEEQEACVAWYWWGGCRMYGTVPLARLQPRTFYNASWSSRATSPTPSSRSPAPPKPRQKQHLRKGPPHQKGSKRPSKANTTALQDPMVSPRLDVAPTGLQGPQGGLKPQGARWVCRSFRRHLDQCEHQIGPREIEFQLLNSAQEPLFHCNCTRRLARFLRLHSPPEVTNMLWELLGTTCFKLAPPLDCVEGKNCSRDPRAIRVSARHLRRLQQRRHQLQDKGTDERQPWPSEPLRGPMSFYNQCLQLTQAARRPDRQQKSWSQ
# rCAG RNA binder: binders of r(CAG) RNA repeats, primary screen, biochemical, fluorescence; r(CAG) RNA repeat, TO-PRO-1 dye displacement fluorescence; actives 1.3% (n = 370,000); inhibition, % at 3 µM;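 active means inhibition above the plate cutoff, the mean of all test compounds on that plate plus 3 SD, cut at about 35% in these data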;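 further: higher means more dye released from RNA so lower well fluorescence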
# MsrA inh: bovine MsrA enzyme inhibitors, primary screen, biochemical, absorbance, HTS. Methionine sulfoxide reductase A (Bos taurus). purified bovine MsrA, absorbance read-out. actives 0.75% (n = 360,000). inhibition, % at 15.5 µM; in the data active means inhibition above about 4.5%
# MsrA act: bovine MsrA enzyme activators, primary screen, biochemical, absorbance, HTS; Methionine sulfoxide reductase A (Bos taurus); purified bovine MsrA, absorbance read-out; activation, % at 10.6 µM; actives 0.3% (n = 360,000); AID 602163, 2012; in the data active means activation above about 7.5%
# A number is an active result; i = inactive; nt = no result shown.
SMILES,sPLA2-III inh,rCAG RNA binder,MsrA inh,MsrA act
COc1ccc(S(=O)(=O)N(C(=O)c2ccco2)c2cc3sc(=O)oc3c3ccccc23)cc1,i,98,i,i
C/C(=N/NC(=O)c1sc(NS(=O)(=O)c2ccc(C)cc2)nc1C)c1sc(N)nc1C,i,47.8,i,i
O=C1C(C2=C(O)c3ccccc3C2=O)=Nc2ccccc21,i,44,i,i
COc1cccc(NC(=O)C/C(C)=N/NC(=O)c2ccccc2Cl)c1,i,i,i,i
O=C1N/C(=N/N=C/c2ccco2)SC1Cc1ccccc1 (configuration not stated),i,i,4.6,i
Nc1ccc2c(c1)Cc1cc(N)c(Cl)cc1-2,23.9,i,i,i
CC(C#N)(Cc1ccccc1)Nc1ccccc1 (configuration not stated),i,i,i,i
CN(C)CCNC(=O)COc1ccc(C23CC4CC(CC(C4)C2)C3)cc1,i,i,i,i
O=C(Cn1nnc2ccccc2c1=O)NCC1CCC(C(=O)O)CC1 (configuration not stated),i,i,i,i
Cc1cccc(C)c1Nc1nnc(SCC(=O)Nc2cc(S(=O)(=O)N3CCCCC3)ccc2Cl)s1,i,i,i,i
CN(C)/C=N/c1ncc(C(=O)c2ccc3ccccc3c2)s1,i,i,4.6,i
CN(C)S(=O)(=O)c1cccc(NC(=O)c2cc(-c3cccs3)nn2-c2cccc(Cl)c2)c1,i,i,i,i
O=C(O)c1cccc(CSc2nnc(-c3ccc(Cl)cc3)o2)c1,i,i,i,i
N#C/C(=C(/O)c1ccccc1F)c1nc2cc(C(F)(F)F)ccc2s1,i,i,4.7,i
CCC1CCCCN1CCCNC(=O)c1ccc2c(=O)n(Cc3ccc(OC)cc3)c(=O)[nH]c2c1 (configuration not stated),i,i,i,i
O=C(Nc1ccon1)c1ccc(N2CCCCC2)c([N+](=O)[O-])c1,i,i,i,i
CCCC(=O)NC(c1ccc(C)cc1)c1ccc2cccnc2c1O (configuration not stated),nt,nt,nt,i
COc1cc(OC)c(OC)cc1/C=C/c1cc(C(F)(F)F)[nH]c(=O)n1,i,i,i,i
CC(=O)Nc1cc2c(cc1[N+](=O)[O-])OCCO2,i,i,4.6,i
CC(/C=C/c1ccc(N(C)C)cc1)=N\N=C1\NC(=O)CC(C(=O)Nc2ccccc2)S1 (configuration not stated),i,i,i,i
COc1ccc(-n2cccc2/C=C2\C(=N)N3N=C(c4ccco4)SC3=NC2=O)cc1,i,51,i,i
CC(C)C(=O)NC(c1cccc([N+](=O)[O-])c1)c1ccc2cccnc2c1O (configuration not stated),22.5,i,i,i
CCCC(=O)OCCNc1cc(Sc2nccn2C)c2nonc2c1[N+](=O)[O-],19.3,i,i,i
CCOC(=O)c1sc2nc3c(SCCC#N)cc(C(=O)c4cc(F)ccc4O)cn3c(=O)c2c1C,i,i,i,i
CN1CCN(C(=O)Nc2cccc(-c3ccccc3)c2)CC1,i,i,4.6,i
SMILES,sPLA2-III inh,rCAG RNA binder,MsrA inh,MsrA act
CCCC(=O)Nc1ccc(S(=O)(=O)Nc2cc(OC)nc(OC)n2)cc1,i,i,i,i
OCC1OC(C(N=Nc2ccccc2)=NNc2ccccc2)C(O)C1O (configuration not stated),20,i,i,nt
COc1ccc(-c2oc(=O)c3cc(OC)c(OC)cc3c2/C=C/c2ccc([N+](=O)[O-])cc2)cc1,i,i,i,i
COC(=O)CC1C(=O)NCCN1C(=O)CSc1nnc(Nc2ccc(C)cc2)s1 (configuration not stated),i,i,i,i
COc1cc(C2NC(=S)NC3=C2C(=O)CCC3)ccc1O (configuration not stated),i,i,i,i
Cc1ccc2[nH]c(=O)c(CN(Cc3cccnc3)Cc3nnnn3CC3CCCO3)cc2c1 (configuration not stated),i,i,i,i
CCNC(=O)NC(=O)C(C)OC(=O)c1oc2ccccc2c1CSC1CCCCC1 (configuration not stated),i,i,i,i
O=C(NC1CCCCC1)C(c1cccc2ccccc12)n1c(=O)c(-c2ccco2)nc2ccccc21 (configuration not stated),i,35,i,nt
O=C(c1ccccc1)c1ccc2nc(-c3ccc(NC(=O)c4ccccc4F)cc3)[nH]c2c1,i,i,i,i
COc1ccc2c(c1)C(=O)N(c1ccc(C)cc1)C(=O)C2,i,i,i,i
O=[N+]([O-])c1ccc2c(c1)N([O-])C1(CCCCC1)[N+]2=O,i,35,i,nt
CC(C)(C)NC(=O)C(c1ccccc1)n1c(=O)c(-c2ccco2)nc2ccccc21 (configuration not stated),i,36,i,nt
C1CCN(c2nc3nonc3nc2N2CCCC2)C1,i,i,5.1,i
O=C(c1cccs1)N1CCC(c2nc3c(nnn3Cc3c(Cl)cccc3Cl)c(=O)[nH]2)CC1,i,i,i,i
C=CCN(C(=O)c1csnn1)C(C(=O)NC1CCCC1)c1ccc(F)cc1 (configuration not stated),i,i,i,i
COC(=O)C1(C)NC(c2cccs2)C2C(=O)N(c3ccccc3F)C(=O)C21 (configuration not stated),i,i,i,i
COc1ccc(/C=N/NC(=O)c2ccc(NC(=O)c3cccc([N+](=O)[O-])c3)cc2)c(C(=O)O)c1OC,i,i,4.6,i
CCc1ccc2[nH]c(=O)c(CN(Cc3ccc(F)cc3)C(c3nnnn3CCN3CCOCC3)C(C)C)cc2c1 (configuration not stated),nt,nt,nt,8.6
O=C(Nc1ccc(N2CCOCC2)cc1N1CCOCC1)c1cccs1,i,i,i,i
Nc1ccc(O)cc1C(=O)OCC(=O)c1ccc(C2CCCCC2)cc1,i,51.1,i,i
COc1ccc(OC)c(-n2c(-c3cc(-c4ccco4)[nH]n3)n[nH]c2=S)c1,i,i,i,i
O=C1C(=Cc2cccn2-c2ccccc2)C(=O)c2ccccc21,i,i,i,i
Cc1ccc(NC(=S)/C(C#N)=C2/Nc3ccccc3S2)cc1,i,91.6,i,i
O=C(CCN1C(=O)/C(=C\c2ccc(F)cc2)SC1=S)Nc1ccccc1,i,i,i,i
CCn1c(/C=C/N(C(C)=O)c2ccccc2)[n+](CCCS(=O)(=O)[O-])c2cc(Cl)c(Cl)cc21,i,i,4.6,i
SMILES,sPLA2-III inh,rCAG RNA binder,MsrA inh,MsrA act
Cc1c(/C(O)=C2\C(=O)C(=O)N(CCN(C)C)C2c2cccs2)cnn1-c1ccccc1 (configuration not stated),i,i,4.6,i
Cc1cc(-c2csc(NC(=O)c3ccc(C#N)cc3)n2)c(C)n1Cc1ccco1,i,59.4,i,i
O=C(Cc1cccc2ccccc12)Nc1ccc(-c2cc3ccccc3oc2=O)cc1,i,i,5.3,i
COc1ccc(Cl)cc1NC(=S)N(Cc1ccccc1C)CC1CCC(C(=O)O)CC1 (configuration not stated),i,44.9,i,i
COc1ccc(/C=C/C(=O)OCC(=O)Nc2nnc(-c3ccccc3)o2)c(OC)c1,i,i,i,i
CCc1ccc(C(=O)/C=C2\Sc3ccccc3NC2=O)cc1,41.0,i,i,i
O=C(NCc1ccco1)c1ccc(COCC(F)(F)C(F)F)cc1,i,41,i,i
COc1cccc(-c2sc3ccc(OC)cc3c2C#CC2(O)CCCCC2)c1,i,i,4.7,i
O=C(O)CSCC(=O)Nc1ccc(-c2nc3ccccc3s2)cc1,i,39.4,i,i
CN1CCN(C(=O)CCC(=O)NCc2ccc(F)cc2)CC1,i,i,i,i
